# In the supplement of paper PMC3334620:
# In all, about 33,000 sequences were measured (“E-score (-0.5 to 0.5)”: median about -0.0059, highest 2% from about 0.26 on). Shown is part of a subset that was picked to be rich in the highest values.
# Target: T1, Cin5 (UniProt P40917)
# T1 sequence: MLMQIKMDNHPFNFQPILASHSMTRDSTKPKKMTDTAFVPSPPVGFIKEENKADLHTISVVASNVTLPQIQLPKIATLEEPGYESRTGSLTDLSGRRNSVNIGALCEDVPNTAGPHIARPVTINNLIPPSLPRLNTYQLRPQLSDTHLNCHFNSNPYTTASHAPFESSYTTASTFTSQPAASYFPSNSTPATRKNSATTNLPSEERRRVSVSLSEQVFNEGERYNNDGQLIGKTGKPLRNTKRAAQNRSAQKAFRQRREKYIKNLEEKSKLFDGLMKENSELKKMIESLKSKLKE
# Assay: PBM E-score (8-mer binding enrichment) (E-score (-0.5 to 0.5)); higher = stronger / more preferred TF binding
# Settings: protein concentration: 100 nM; construct: GST-full length
# Method: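 Universal 'all 10-mer' protein binding microarrays (Agilent AMADID 015681) probed with GST-tagged S. cerevisiae TFs (full-length or DBD) made by in vitro transcription/translation (PURExpress), about 100-200 nM. Bound TF was detected with fluorescent anti-GST. Each ungapped 8-mer (which stands for itself and its reverse complement) is scored by the PBM enrichment score (E-score), a modified Wilcoxon-Mann-Whitney statistic from -0.5 to +0.5, computed with the Universal PBM Analysis Suite. Scale: above 0.35 generally sequence-specific binding.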
row,Sequence,PBM E-score
1,AAGATGGA,0.109
2,CTTATATA,0.348
3,ACCCCTCT,-0.17
4,AATATTAG,0.215
5,CCACGCAG,-0.0201
6,ATGACGCA,0.195
7,GTAATTAA,0.13
8,GCCTATTA,0.177
9,CAATCGCA,0.13
10,CAGCTTAG,0.0588
11,ATTATTCC,0.273
12,ATACTGTC,0.208
13,ATCGCTTA,0.0758
14,AATAATGG,0.226
15,ATATTCCG,0.179
16,AAAAAACG,0.125
17,ATGCTTTA,-0.0364
18,TACGCCCA,0.0142
19,GAACTGGC,-0.125
20,CTCAGCGC,0.0746
21,GTAGTAAA,0.149
22,CAATACCA,0.0989

row,Sequence,PBM E-score
1,ATAATAGA,0.221
2,AACAATAC,0.187
3,AACAAATT,0.274
4,ACGCCTTG,-0.0542
5,TAAATATA,0.261
6,GTGACGTA,0.204
7,ACGCTCAC,0.0871
8,AGAAGCGC,0.0405
9,AACTATAT,0.294
10,AGAGCTTG,-0.0623
11,ATCGTGTC,0.0401
12,CATGGCTA,0.037
13,GACCGCCA,-0.0859
14,CTAAATAC,0.085
15,TAATTACA,0.259
16,ATATTAAG,0.122
17,ATTCCGCA,-0.0146
18,ATTAATCG,0.228
19,GCACTCGA,0.0449
20,CACTCGGG,-0.117
21,AGTCTGGA,0.041
22,CTTACGTC,0.196

row,Sequence,PBM E-score
1,AGTATTAT,0.0851
2,GACTGAAA,-0.0204
3,CTTATATC,0.232
4,ATTTCTCC,0.0831
5,TTTATAAA,0.259
6,CTCATTAA,0.175
7,AGGTTAGC,-0.199
8,AGCCTAAA,-0.0722
9,ACAAATTG,0.248
10,AATGAAAC,0.169
11,AAACATGT,0.261
12,AATATAGC,0.0896
13,ATATAGTA,0.235
14,ACCGCTCG,-0.0731
15,AAAAGTTT,0.00197
16,AGCAGAGA,0.0498
17,GGTGGGAC,-0.313
18,ATATCCCC,0.0837
19,ATCAATTC,0.044
20,CCAGTTAA,0.134
21,TAATAAAA,0.235
22,AAATTATT,0.183

row,Sequence,PBM E-score
1,GACATAGC,0.0934
2,CTAAGCTA,0.162
3,GAATACTA,0.267
4,ATTGTCTC,-0.017
5,ATTATGCA,0.118
6,GTGTAGGA,-0.0437
7,GCGCTGAA,-0.2
8,ATCATGAT,0.098
9,AGTAAGGG,0.0482
10,AGCTGCCG,-0.0554
11,ATACTCCA,0.122
12,GAATATTC,0.265
13,AATGTAAG,0.319
14,GTAAGCGA,0.383
15,ACAACCAG,-0.00422
16,ATTATTCA,0.262
17,ACTGCCCC,-0.125
18,AATATAAG,0.276
19,ACATCATC,0.344
20,CGGCTTAC,0.358
